Screens deposited in PubChem BioAssay by National Center for Advancing Translational Sciences (NCATS).
TDP-43 yeast inh – TDP-43 toxicity inhibition in yeast | Potency, µM (doses to about 46.1 µM), for inactives: top-dose growth rescue (activation), most hits filed as activators | hit rate 1.8% among 410,000 | AID 652104 | TDP-43 expressing yeast growth rescue, BacTiter-Glo, 24 h; note: potency is the fitted concentration of half-maximal effect; % of control where 0% means no effect; nearly all actives have a fitted effect of over 50% in size
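Readout is BacTiter-Glo luminescence of cell growth, so inhibitors register as activators. TDP-43-expressing yeast at OD600=0.02 in galactose medium, after raffinose pregrowth to mid-log, were incubated with compound for 24 hr at 30 deg C.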
FUS yeast rescue – suppressors of FUS proteinopathy in yeast. Potency, µM (titrated, usually from 76.6 µM), most hits filed as activators. S. cerevisiae FUS-expressing, growth rescue, OD600, 24 h. hit rate 0.24% among 390,000;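 note: potency is the fitted concentration of half-maximal effect; plate controls were DMSO vehicle for no effect and reference control for full effect; nearly all actives have a fitted effect of over 55% in size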
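Restored growth of FUS-toxic S. cerevisiae, read as 600 nm absorbance after 24 h at 30C in galactose medium (starting OD 0.005). Controls CP55940 and DMSO.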
aSyn rescue – rescues yeast growth from alpha-synuclein toxicity; Yeast expressing alpha-synuclein, growth rescue, BacTiter-Glo, 24 h; Potency, µM (highest dose often 46.1 µM), inactives show at the top dose growth rescue (activation), usual class: activators; hit rate 0.14% among 370,000; AID 652106; note: potency is the fitted concentration of half-maximal effect; % of control where 0% means no effect; nearly all actives have a fitted effect of over 65% in size
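Readout is rescue of growth in alpha-synuclein-expressing yeast, so inhibitors of toxicity appear as activators. Growth after 24 hr at 30 deg C in galactose medium is quantified by luminescence.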
Abeta yeast res – A-beta toxicity reversal in yeast. yeast expressing A-beta42, growth rescue, OD600, 48 h; response scale: 0% DMSO, 100% iron-clioquinol control. hit rate 0.063% among 410,000. AID 1347071. Potency, µM (highest dose often 46.1 µM), actives largely listed as activators; note: potency is the fitted concentration of half-maximal effect; nearly all actives have a fitted effect of over 55% in size
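Growth rescue measured by 600 nm absorbance after 48 h yeast culture at 30 C with compound. Values normalized between DMSO and an equimolar ferric chloride plus clioquinol control.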
CCT modulator – changes cytosolic chaperonin activity | activity change, % (concentration not given with the values), hits read low | purified chaperonin ATPase assay, HTRF ADP detection, 30 min | AID 651819 | hit rate 0.3% among 360,000; in the data active = activity change below about -30%; note: % is set by controls: 0 for no effect and ±100 for the full control effect
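Nucleotide hydrolysis assay: TRiC at 20–40 nM final (set by batch activity) with 10 uM ATP, 30 min at 37 °C, in presence of 76 uM compound. Detection by competitive ADP HTRF, 30 min ambient.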
Mm-Cpn inhibitor – blocks the Methanococcus maripaludis chaperonin Mm-Cpn; Potency, µM (highest dose often 76.9 µM), for inactives: top-dose activity, negative = inhibition, actives largely listed as inhibitors; purified Mm-Cpn ATPase, ADP Transcreener TR-FRET; hit rate 0.031% among 330,000; note: potency is the fitted concentration of half-maximal effect; % is set by controls: 0 for no effect and ±100 for the full control effect; nearly all actives have a fitted effect of over 80% in size
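Purified archaeal Mm-CPN (25nM final) preincubated 10 min at 37degC with compound, then 10uM ATP for 30 min at 37degC; ADP measured by HTRF Transcreener TR-FRET; buffer 30 mM TRIS pH 7.4, 100mM KCl, 5mM MgCl2, 1mM DTT.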
* marks the source's active call; other numbers are inactive results; i = inactive; ? = inconclusive; nt = no result shown; [ ] = another dose, or the depositor's remark. An excerpt weighted towards active compounds, which were near 2.3% of everything screened. Unless noted, calls come from the whole dose curve; as a rule, active = well fitted curve in the direction sought with a large enough effect; inconclusive = small, poorly fitted or top-dose-only effect, or another doubt; inactive = no such curve, though single readings can be large; an effect the other way counts as inactive or inconclusive.

SMILES	TDP-43 yeast inh	FUS yeast rescue	aSyn rescue	Abeta yeast res	CCT modulator	Mm-Cpn inhibitor
COC(=O)C1=C(c2ccc(Cl)c(C(F)(F)F)c2)C[C@@H]2CC[C@H]1N2C(=O)NCCO	-1.2%	i	2.8%	i	-1.0	0.6%
ClCCN(CCCl)c1ccc(/C=C/c2sc3ccccc3[n+]2CCCCI)cc1	nt	nt	-25.7%	nt	nt	nt
O=C(CCCc1ccc(N(CCCl)CCCl)cc1)NCc1ccccc1	-1.7%	i	-1.6%	i	-1.8	nt
COC(=O)C1=C(c2cc3ccccc3s2)C[C@@H]2CC[C@H]1N2C(=O)NCc1ccc(F)cc1	10µM*	?	?	i	-0.3	nt
CCCCN1C(=O)NC(=O)C2(Cc3c(nc4c(C)cccn4c3=O)N3CCc4ccccc4C32)C1=O (stereo not drawn)	35.5µM*	?	17.5%	i	-1.0	-0.5%
O=C1CC(=O)N(c2ccccc2)C(=O)N1c1ccccc1	-22.5%	i	-1.4%	i	-6.7	1.5%
CC(=O)C1=C(O)C2(C)c3c(O)c(C)c(O)c(C(C)=O)c3OC2CC1=O (stereo not drawn)	-74.4%	i	-56.9%	i	0.0	nt
Cc1cccc(C)c1-n1nnnc1C(c1cccc2ccccc12)N1CCC(n2c(=O)[nH]c3ccccc32)CC1 (stereo not drawn)	22.4µM*	i	-2.0%	i	-1.1	nt
C[C@@H]1CN([C@H](C)CO)C(=O)CCCn2nncc2CO[C@@H]1CN(C)C(=O)Nc1ccc(N2CCCCC2)cc1	4.3%	i	-0.3%	i	-2.4	nt
CC1(C(=O)O)CC12c1ccccc1-c1ccccc12 (stereo not drawn)	3.16µM*	nt	-20.2%	i	-2.4	nt
CN1c2ccc([N+](=O)[O-])cc2CC2(C(=O)NC(=O)N(c3ccc(Br)cc3)C2=O)C1c1ccccc1 (stereo not drawn)	-9.4%	17.8µM*	12.2%	i	-3.0	-0.7%
O=C1NC(=O)C2(Cc3ccccc3N3CCCC32)C(=O)N1c1ccccc1 (stereo not drawn)	3.1%	?	-3.1%	i	-7.0	-1.4%
CCCCN1C(=O)NC(=O)C2(Cc3c(nc4ccccn4c3=O)N3CCc4ccccc4C32)C1=O (stereo not drawn)	?	i	13.8%	i	-1.0	-2.0%
O=C1C(Cl)=C(N2CCCCCC2)C(=O)N1c1ccccc1	11.2µM*	i	1.8%	i	1.1	-2.0%
O=c1c2ccccc2[nH]c(=S)n1-c1cccc(C(F)(F)F)c1	6.31µM*	i	?	i	-1.3	nt
COc1ccc(O)c(CN2CCCC(C(=O)c3ccccc3SC)C2)c1 (stereo not drawn)	0.9%	i	-2.1%	i	-45.1*	2.0%
CC(=O)c1ccc2c(c1)C1C(Cl)C(Sc3ccccc3[N+](=O)[O-])CC1C(c1ccccc1[N+](=O)[O-])N2 (stereo not drawn)	3.9%	i	4.4%	i	-3.6	-1.8%
COc1cc(O)c(C(=O)O)c(-c2cc(O)c(O)cc2C)c1	17.3%	i	14.1µM*	?	-1.9	-0.7%
CC(C)(C)OC(=O)NCc1ccc(CNC(=O)c2[nH]cnc2C(=O)Nc2ccccc2F)cc1	?	i	2.1%	i	-2.5	nt
O=[N+]([O-])c1ccc(Cl)c([N+](=O)[O-])c1	11.2µM*	i	3.1%	i	0.2	-3.8%
O=c1[nH]c2ccccc2n1C1CCN(C(c2ccccc2OC(F)(F)F)c2nnnn2Cc2ccccc2)CC1 (stereo not drawn)	25.0%	20µM*	2.4%	i	0.2	nt
CC1OC(O[C@H]2C[C@@H](O)[C@]3(CO)[C@H]4[C@H](O)C[C@]5(C)[C@@H](C6=CC(=O)OC6)CC[C@]5(O)[C@@H]4CC[C@]3(O)C2)C(O)C(O)C1O (stereo partly drawn)	nt	nt	0.5%	nt	nt	nt
COc1ccc(Nc2c(-c3cc(Br)ccc3O)nc3ncccn23)cc1OC	?	i	nt	i	nt	nt
Cc1ccc(NC(=O)COc2ccc(-c3nn(C)c(=O)c4ccccc34)cc2)cc1	?	i	nt	i	nt	nt
COc1cccc(-n2cnc3scc(-c4cccs4)c3c2=O)c1	17.8µM*	i	9.0%	i	-7.6	-2.8%
SMILES	TDP-43 yeast inh	FUS yeast rescue	aSyn rescue	Abeta yeast res	CCT modulator	Mm-Cpn inhibitor
COC(=O)C1CN(C#N)N(c2ccc(Cl)cc2)C12c1ccccc1-c1ccccc12 (stereo not drawn)	15.8µM*	i	2.8%	i	-7.1	-0.4%
O=C(c1cn(Cc2ccccc2F)c2ncccc12)C(F)(F)F	?	i	-16.5%	i	-35.5*	-1.0%
Cc1ccc(C)c(N2CCN(c3nc4ccc(Cl)cc4n4cnnc34)CC2)c1	?	i	nt	i	nt	nt
O=[N+]([O-])c1cc(C(F)(F)F)c(Cl)c([N+](=O)[O-])c1Nc1ncc(C(F)(F)F)cc1Cl	nt	nt	-82.3%	nt	nt	nt
CN(C)c1ccc(/C=C/C=C2/C(=O)NC(=O)N(c3ccccc3)C2=O)cc1	-56.1%	5.62µM*	-43.6%	i	-1.9	-9.9%
CC1(O)CCN2C(=O)CCc3cccc1c32 (stereo not drawn)	12.6µM*	i	-6.8%[1.84 µM]	i	-3.0	-0.5%
COc1cc([C@@H]2c3cc4c(cc3[C@@H](O)[C@H]3COC(=O)[C@H]23)OCO4)cc(OC)c1O	nt	nt	-5.8%	nt	nt	nt
Cc1ccc(S(=O)(=O)N(C)C[C@@H]2Oc3ncc(Br)cc3C(=O)N([C@H](C)CO)C[C@@H]2C)cc1	6.1%	i	8.0%	i	-2.7	nt
Cc1nc2cc(OC(=O)N(C)Cc3cccc(-c4ccncc4)c3)ccc2s1	10µM*	i	1.9%	i	2.0	nt
O=C(C(=O)N1CCOCC1)c1cn(Cc2ccccc2F)c2ccccc12	-2.6%	i	14.1%	i	-1.9	0.1%
COC(=O)C1=C(c2ccc(Cl)c(C(F)(F)F)c2)C[C@@H]2CC[C@H]1N2C(=O)NCc1ccco1	22.4µM*	i	1.4%	i	-0.1	-2.3%
COC(=O)C1=C(c2ccc3ccccc3c2)C[C@@H]2CC[C@H]1N2C(=O)NCc1ccco1	37.5%	i	22.6%	i	0.0	-0.6%
Cc1cccc(-c2nc(CN3C(=O)CN=C(c4ccccc4)c4ccccc43)c(C)o2)c1	35.5µM*	i	nt	i	nt	nt
CC(C)CN(CC(C)C)C(=O)C1C2c3ccccc3C(c3ccccc32)C1C(=O)O (stereo not drawn)	11.2µM*	i	-9.3%	i	0.6	0.8%
